In PubChem BioAssay (Tox21):
Records with an inconclusive call do not appear. A call without a number means that no potency is given here. Calls of active or inactive are those of the source. The call rests on the fitted dose curve; in most records, active means well fitted curve in the direction sought with a large enough effect in the repeat runs; inconclusive means weak or mixed curves; inactive means no such curve, though single readings can be large; an effect the other way counts as inactive or inconclusive.

Assays:
[1] = target: Cytochrome P450 2C19 (Homo sapiens) (UniProt P33261); assay: Cytochrome P450 Family 2 Subfamily C Member 19 (CYP2C19) small molecule antagonists: luciferase reporter qHTS assay (AID 1671197); conditions: P450-Glo CYP2C19 enzyme, luciferin luminescence, 1 h; series mostly up to 115 µM; further: nearly all actives have a fitted effect of over 65% in size
Cytochrome P450 2C19 (Homo sapiens), sequence (P33261 whole entry, looked up): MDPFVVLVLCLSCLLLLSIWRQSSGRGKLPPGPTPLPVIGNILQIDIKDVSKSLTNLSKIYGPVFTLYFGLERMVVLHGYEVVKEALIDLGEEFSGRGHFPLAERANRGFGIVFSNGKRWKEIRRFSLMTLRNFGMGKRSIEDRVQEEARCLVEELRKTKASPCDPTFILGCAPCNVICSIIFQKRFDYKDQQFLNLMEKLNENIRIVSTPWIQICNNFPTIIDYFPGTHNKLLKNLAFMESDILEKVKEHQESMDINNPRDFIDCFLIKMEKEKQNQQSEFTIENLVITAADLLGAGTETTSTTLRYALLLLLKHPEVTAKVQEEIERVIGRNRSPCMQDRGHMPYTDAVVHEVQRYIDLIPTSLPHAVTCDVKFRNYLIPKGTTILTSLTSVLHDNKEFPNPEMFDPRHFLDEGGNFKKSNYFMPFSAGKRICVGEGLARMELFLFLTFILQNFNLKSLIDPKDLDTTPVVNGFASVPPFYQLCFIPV
Summary of the method: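 First, compounds are pinned into enzyme-substrate mix and held 10 min at room temperature. Second, NADPH regeneration solution is added and plates incubate 1 h at 37C. Third, detection reagent is added and luminescence read after 20 min.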

[2] = target: Cytochrome P450 2C9 (Homo sapiens) (UniProt P11712); assay: Cytochrome P450 Family 2 Subfamily C Member 9 (CYP2C9) small molecule antagonists: luciferase reporter qHTS assay (AID 1671198); conditions: P450-Glo CYP2C9 enzyme assay, luciferin luminescence; series mostly up to 115 µM; further: nearly all actives have a fitted effect of over 50% in size
Cytochrome P450 2C9 (Homo sapiens), sequence (P11712 whole entry, looked up): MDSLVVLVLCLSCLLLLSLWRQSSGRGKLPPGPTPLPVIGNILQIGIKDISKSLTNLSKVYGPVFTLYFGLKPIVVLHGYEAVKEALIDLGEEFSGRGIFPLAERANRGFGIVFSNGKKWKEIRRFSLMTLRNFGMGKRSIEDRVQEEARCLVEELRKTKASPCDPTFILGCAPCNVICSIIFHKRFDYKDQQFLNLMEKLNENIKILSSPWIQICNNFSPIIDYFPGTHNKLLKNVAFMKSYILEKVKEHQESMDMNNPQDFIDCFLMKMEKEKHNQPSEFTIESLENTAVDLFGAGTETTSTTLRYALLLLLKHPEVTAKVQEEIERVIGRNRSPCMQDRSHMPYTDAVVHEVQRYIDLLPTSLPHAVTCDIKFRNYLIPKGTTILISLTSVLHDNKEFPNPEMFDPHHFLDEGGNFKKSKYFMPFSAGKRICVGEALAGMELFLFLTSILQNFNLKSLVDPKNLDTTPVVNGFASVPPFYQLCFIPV
Summary of the method: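 P450-Glo proluciferin substrate with CYP2C9 enzyme; 10 min RT preincubation, then NADPH regeneration 1 h at 37C; luciferin detection reagent 20 min RT, luminescence in relative luminescence units.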

[3] = target: Voltage-gated inwardly rectifying potassium channel KCNH2 (Homo sapiens) (UniProt Q12809); assay: Human Ether-a-go-go-Related Gene (hERG) channel small molecule antagonists: fluorescence cell-based qHTS assay (AID 1671200); conditions: hERG-U2OS cells, FluxOR thallium flux fluorescence; series mostly up to 76.8 µM; further: nearly all actives have a fitted effect of over 50% in size
Voltage-gated inwardly rectifying potassium channel KCNH2 (Homo sapiens), sequence (Q12809 whole entry, looked up): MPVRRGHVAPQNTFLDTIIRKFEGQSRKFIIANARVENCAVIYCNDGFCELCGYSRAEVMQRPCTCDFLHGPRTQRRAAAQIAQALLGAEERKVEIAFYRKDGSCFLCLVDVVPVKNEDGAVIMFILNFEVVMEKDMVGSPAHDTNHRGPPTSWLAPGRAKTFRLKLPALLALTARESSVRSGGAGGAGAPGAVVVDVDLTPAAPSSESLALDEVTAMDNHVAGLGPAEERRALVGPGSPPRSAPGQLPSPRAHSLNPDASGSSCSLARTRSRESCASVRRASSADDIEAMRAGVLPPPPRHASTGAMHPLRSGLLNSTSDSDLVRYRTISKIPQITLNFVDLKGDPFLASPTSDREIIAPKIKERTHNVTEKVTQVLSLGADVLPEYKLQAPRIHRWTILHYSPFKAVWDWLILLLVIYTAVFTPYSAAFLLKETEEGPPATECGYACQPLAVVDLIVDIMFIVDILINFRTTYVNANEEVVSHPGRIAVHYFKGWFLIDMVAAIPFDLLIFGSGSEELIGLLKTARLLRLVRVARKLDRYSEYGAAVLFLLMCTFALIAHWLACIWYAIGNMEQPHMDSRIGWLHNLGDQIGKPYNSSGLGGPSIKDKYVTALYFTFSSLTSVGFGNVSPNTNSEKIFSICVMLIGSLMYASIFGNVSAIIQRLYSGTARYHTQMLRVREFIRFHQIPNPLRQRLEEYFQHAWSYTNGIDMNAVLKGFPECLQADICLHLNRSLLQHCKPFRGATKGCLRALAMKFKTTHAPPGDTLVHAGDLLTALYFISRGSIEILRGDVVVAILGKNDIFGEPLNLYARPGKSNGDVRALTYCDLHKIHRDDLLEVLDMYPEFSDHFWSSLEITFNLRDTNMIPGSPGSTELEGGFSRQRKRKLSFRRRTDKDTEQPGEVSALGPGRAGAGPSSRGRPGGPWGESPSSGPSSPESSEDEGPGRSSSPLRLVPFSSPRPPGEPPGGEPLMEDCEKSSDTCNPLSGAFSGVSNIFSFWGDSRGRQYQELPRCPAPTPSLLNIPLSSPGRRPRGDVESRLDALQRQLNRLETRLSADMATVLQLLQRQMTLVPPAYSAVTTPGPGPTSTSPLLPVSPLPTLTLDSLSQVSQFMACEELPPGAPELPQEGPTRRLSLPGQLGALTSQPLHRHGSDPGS
Summary of the method: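 Cell line hERG-U2OS; dye FluxOR II, 1 h RT dark; Tl+ stimulus; ex 480/em 540 nm, read each second for 2 min.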

[4] = target: Cytochrome P450 3A4 (Homo sapiens) (UniProt P08684); assay: Cytochrome P450 Family 3 Subfamily A Member 4 (CYP3A4) small molecule antagonists: luciferase reporter qHTS assay (AID 1671201); conditions: P450-Glo CYP3A4 enzyme, luciferin luminescence, 1 h; series mostly up to 115 µM; further: nearly all actives have a fitted effect of over 50% in size
Cytochrome P450 3A4 (Homo sapiens), sequence (P08684 whole entry, looked up): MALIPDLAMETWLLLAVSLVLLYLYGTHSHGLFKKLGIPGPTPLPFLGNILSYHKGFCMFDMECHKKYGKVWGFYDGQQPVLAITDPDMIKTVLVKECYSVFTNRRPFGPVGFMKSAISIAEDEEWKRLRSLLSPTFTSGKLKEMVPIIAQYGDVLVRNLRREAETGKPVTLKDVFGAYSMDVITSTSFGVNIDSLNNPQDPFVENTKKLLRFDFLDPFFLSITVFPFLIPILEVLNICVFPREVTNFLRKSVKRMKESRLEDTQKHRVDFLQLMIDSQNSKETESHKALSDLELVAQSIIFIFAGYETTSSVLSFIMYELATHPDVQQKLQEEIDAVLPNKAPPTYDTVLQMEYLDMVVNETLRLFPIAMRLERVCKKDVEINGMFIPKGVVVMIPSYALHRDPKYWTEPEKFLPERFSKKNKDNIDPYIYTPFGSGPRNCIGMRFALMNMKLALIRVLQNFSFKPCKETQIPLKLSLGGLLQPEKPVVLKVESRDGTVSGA
Summary of the method: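 Room-temperature assay throughout: 10 min compound–enzyme/substrate preincubation, 1 h reaction after NADPH regeneration solution, 20 min detection. Luciferin formed from proluciferin substrate is quantified by luminescence.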

[5] = target: Cytochrome P450 1A2 (Homo sapiens) (UniProt P05177); assay: Cytochrome P450 Family 1 Subfamily A Member 2 (CYP1A2) small molecule antagonists: luciferase reporter qHTS assay (AID 1671199); conditions: P450-Glo CYP1A2 enzyme, luciferin luminescence, 1 h; series mostly up to 115 µM; further: nearly all actives have a fitted effect of over 50% in size
Cytochrome P450 1A2 (Homo sapiens), sequence (P05177 whole entry, looked up): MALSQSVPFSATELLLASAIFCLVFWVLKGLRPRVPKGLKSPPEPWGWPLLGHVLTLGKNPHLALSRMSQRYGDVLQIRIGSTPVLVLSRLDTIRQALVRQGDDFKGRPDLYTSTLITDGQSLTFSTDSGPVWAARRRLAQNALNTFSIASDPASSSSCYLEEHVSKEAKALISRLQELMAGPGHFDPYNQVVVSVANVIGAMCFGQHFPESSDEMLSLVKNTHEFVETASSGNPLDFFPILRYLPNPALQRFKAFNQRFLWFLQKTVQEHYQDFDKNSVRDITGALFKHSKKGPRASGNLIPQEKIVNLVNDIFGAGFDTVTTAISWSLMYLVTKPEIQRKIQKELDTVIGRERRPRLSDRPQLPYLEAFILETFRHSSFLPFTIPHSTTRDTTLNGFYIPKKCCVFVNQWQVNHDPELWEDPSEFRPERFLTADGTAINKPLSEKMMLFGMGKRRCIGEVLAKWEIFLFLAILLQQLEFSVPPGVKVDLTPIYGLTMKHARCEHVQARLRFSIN
Summary of the method: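 Room-temperature CYP1A2 reaction with proluciferin substrate: compounds added from DMSO, 10 min preincubation, NADPH regeneration for 1 h. Luciferin detection reagent then added; luminescence recorded as RLU.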
Potency means the concentration at half of the fitted maximal effect.

Compound	Potency [1]	Potency [2]	Potency [3]	Potency [4]	Potency [5]
CC(=O)O[C@@H]1C(=O)O[C@@H]2[C@H]1OC(=O)[C@@H]2OC(C)=O	inactive	inactive	inactive	inactive	–
O=C(/C=C/c1ccc(O)c(O)c1)O[C@@H]1C[C@](O)(C(=O)O)C[C@@H](O)[C@H]1O	80.9 µM (active)	inactive	inactive	inactive	–
CCN(CC)CCc1nc(-c2ccccc2)no1	inactive	inactive	–	inactive	–
O=C(O)c1cn(C2CC2)c2cc(Cl)c(F)cc2c1=O	inactive	inactive	inactive	inactive	–
CCCCCCCCCC(=O)OCC	56.4 µM (active)	inactive	inactive	inactive	–
CCOC(=O)C1=NN(c2ccccc2)C(=O)C1	inactive	71 µM (active)	inactive	inactive	–
CCCCOCCOCCOCCOCCO	inactive	inactive	inactive	inactive	–
CC(C(=O)O)c1ccc(-c2ccccc2)c(F)c1 (configuration not stated)	inactive	25.2 µM (active)	inactive	inactive	–
CCCCCCCCCCCCCCC1CO1 (configuration not stated)	inactive	inactive	–	inactive	–
C=CC(C)(CCC=C(C)C)OC(=O)c1ccccc1 (configuration not stated)	15.9 µM (active)	17.8 µM (active)	–	31.7 µM (active)	39.9 µM (active)
O=[N+]([O-])c1cccc(Cl)c1Cl	inactive	inactive	–	inactive	–
N#Cc1c(F)cccc1F	inactive	inactive	–	inactive	–
Cc1ccc(O)c([C@H](CCN(C(C)C)C(C)C)c2ccccc2)c1	24.5 µM (active)	–	–	–	inactive
CC(C)c1cccc(C(C)C)c1NC(=O)NS(=O)(=O)c1cc(C(C)(C)O)co1	11.2 µM (active)	35.6 µM (active)	–	inactive	–
CCCCCOC(=O)c1ccc(O)cc1	28.6 µM (active)	–	–	–	2.55 µM (active)
CCCCCCCCC(CO)CCCCCC (configuration not stated)	31.7 µM (active)	25.2 µM (active)	inactive	inactive	–
CCN(CC)CCOc1ccc2c(c1)C(=O)c1cc(OCCN(CC)CC)ccc1-2	inactive	inactive	inactive	inactive	–
COc1ccc([C@@H]2Sc3ccccc3N(CCN(C)C)C(=O)[C@@H]2OC(C)=O)cc1	inactive	–	–	–	inactive
CCCC[C@H]1CN(CC2CCOCC2)C(=O)OC12CCN(C1(C)CCN(C(=O)c3c(C)ncnc3C)CC1)CC2	inactive	–	–	–	35.2 µM (active)
CC(=O)NCCCS(=O)(=O)O	inactive	inactive	inactive	inactive	–
CCOc1cc(OCC)c(C(=O)CCC(=O)O)cc1OCC	inactive	inactive	–	inactive	inactive

Compound	Potency [1]	Potency [2]	Potency [3]	Potency [4]	Potency [5]
O=C(O)c1cccc(N(Cc2cccnc2)c2ccc(OC(F)F)c(OC(F)F)c2)c1	35.6 µM (active)	25.2 µM (active)	inactive	inactive	–
C[Si](C)O[Si](C)(C)O[Si](C)(C)O[Si](C)C	inactive	–	–	–	inactive
COCCCCCCCCOCCC[Si](C)(O[Si](C)(C)C)O[Si](C)(C)C	56.4 µM (active)	35.6 µM (active)	–	3.56 µM (active)	–
Oc1ccc(Cc2ccccc2)cc1	20.8 µM (active)	65.7 µM (active)	inactive	inactive	–
Cn1c(N)nc2nc[nH]c2c1=O	inactive	inactive	inactive	–	–
CC(C)CC=O	35.6 µM (active)	–	–	–	inactive
C=C(C)C(=O)OC(C)C	inactive	inactive	–	inactive	inactive
Cc1occc1S	56.4 µM (active)	35.6 µM (active)	–	28.3 µM (active)	inactive
CN1CCN(C2=Nc3cc(Cl)ccc3Nc3ccccc32)CC1	inactive	–	–	–	inactive
NC(N)=NN=C(/C=C/c1ccc([N+](=O)[O-])o1)/C=C/c1ccc([N+](=O)[O-])o1	3.89 µM (active)	24.5 µM (active)	2.39 µM (active)	–	–
CC(C)(Oc1ccc(Cl)cc1)C(=O)OCCCOC(=O)C(C)(C)Oc1ccc(Cl)cc1	3.47 µM (active)	5.49 µM (active)	–	inactive	–
O=S1(=O)c2cccc3cccc(c23)N1CCCN1CCN(c2ccc(F)cc2)CC1	24.5 µM (active)	–	–	–	15.5 µM (active)
N#CCc1cccc(C(F)(F)F)c1	inactive	inactive	inactive	inactive	–
NCCCN(CCO)CCO	inactive	inactive	–	inactive	–
C=CC(=O)OCCOC(=O)CCC(=O)O	inactive	inactive	inactive	31.7 µM (active)	–
Cc1ccc(C(C)c2ccc(C)c(C)c2)cc1C	7.1 µM (active)	11.2 µM (active)	inactive	inactive	–
C=C(C)C(=O)OCCN(C)C	36 µM (active)	–	inactive	36 µM (active)	inactive
CCCCCCCCN(C)C	inactive	–	inactive	inactive	inactive
Cc1ccccc1N=Nc1ccc(N=Nc2c(O)ccc3ccccc23)c(C)c1	34.7 µM (active)	–	inactive	inactive	13.8 µM (active)
O=[N+]([O-])c1cc[n+]([O-])cc1	35.6 µM (active)	–	inactive	63.3 µM (active)	31.7 µM (active)
CC(C)(C)c1cc(CCC(=O)OCC(COC(=O)CCc2cc(C(C)(C)C)c(O)c(C(C)(C)C)c2)(COC(=O)CCc2cc(C(C)(C)C)c(O)c(C(C)(C)C)c2)COC(=O)CCc2cc(C(C)(C)C)c(O)c(C(C)(C)C)c2)cc(C(C)(C)C)c1O	33.8 µM (active)	–	inactive	inactive	6.75 µM (active)
